From PubChem BioAssay (NCI) come the findings set out here.

This is part of a sample that, as a whole, favours compounds with a hit. Of some 83,000 tested, about 20% had one in any assay.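 Step 1: grow cells in 96-well plates. Step 2: add test compound at a single concentration. Step 3: incubate 48 h. Step 4: record percent growth.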 Values without a mark were called inactive. Activity calls are given as the source filed them.

The subject of this experiment is KM12 colon. Description: NCI-60 one-dose screen, 48 h (100 = growth as untreated, 0 = no growth, -100 = all killed). The note with it: 10 µM unless noted. As for the experimental part:
Growth inhibition of the KM12 human tumor cell line is measured as a screen for anti-cancer activity. Cells are grown in 96 well plates and exposed to the test compound for 48 hours. Compounds are tested at a single concentration, which is 10^-5 M for most compounds. The reported endpoint is percent growth (GI% or GIPRCNT), where numbers from 0 - 100% represent growth inhibition, and numbers from -100% - 0 represent cell death. For example, a value of 40 represents 60% growth inhibition. A value of 0 means no net growth occurred over the course of the experiment. A value of -40 indicates 40% of cells at the beginning of the experiment died by the end of the experiment. A value of -100 means all cells are dead at the end of the experiment.
NCI-60 Human Tumor Cell Lines Screen was performed using the standard one-dose NCI protocol, which is described in more detail at https://dtp.cancer.gov/discovery_development/nci-60/default.htm.
Compounds with GIPRCNT values below 10 were considered active. Activity score was based on GIPRCNT using the following formula: […]
Score is 0 for GIPRCNT values of 100 or above, 50 for GIPRCNT values of 0, and 100 for GIPRCNT values of -100.
For the molecule `CCCCCCC12CCC(=O)N1CCc1cncn12` (stereo not given), the growth was 113%.

For the molecule `C=C(C)[C@@H]1CC[C@]2(C(=O)N3CCOCC3)CC[C@]3(C)[C@H](CC[C@@H]4[C@@]5(C)C/C(=C/c6ccncc6)C(=O)C(C)(C)[C@@H]5CC[C@]43C)[C@@H]12`, the growth was 52.2%. With `O=S(=O)(c1ccccc1)n1cc2c(c1)-c1nc(Nc3ncccn3)sc1CC2` the figure was 82.8%. The value for `O=C(NCCNc1nccc(Nc2ccc(S(=O)(=O)Nc3ccccn3)cc2)n1)c1cccc([N+](=O)[O-])c1` was 99%.

On to `Cc1cc(S(=O)(=O)/N=C(\N)n2nc(C)c(C)c2C)c(SCc2ccccc2)cc1Cl`, for which the growth is 81.7%. In the case of `Cc1c(-c2ccc(O)cc2)n(Cc2ccc(OCCN3CCCCCC3)cc2)c2ccc(O)cc12`, the growth was 73.4%.

Turning to `CCOC(=O)c1ccc2c(c1)nc(-c1ccccc1)n2C1CCCCC1`, the growth is 95.1%. The value for `Nc1nc2ccccc2c2c1S(=O)(=O)c1ccc(Cl)cc1C2=O` was 18.4%; that for `CCN(CC)Cc1cc(C=C2C(=O)NC(=S)NC2=O)cc(OC)c1O` was 111%; that for `O=S(=O)(NCCNc1nccc(-c2c(-c3ccc(F)c(O)c3)nc3occn23)n1)c1ccc(Cl)cc1` was 84%.

Regarding `COc1ccc(/C=C(\C#N)n2nnc3cc(F)c(F)cc32)cc1`, the growth is 34%.

For the molecule `Cc1ccc(NC(=O)c2sc3nc(C)c(Br)c(C)c3c2N)cc1`, the growth was 74.8%. The value for `NNc1nc(-c2cccnc2)nc2c1sc(=S)n2-c1ccccc1` was 102%. With `CCOC(=O)n1cc(-c2nonc2-c2cn(C(=O)OCC)c3ccc(Br)cc23)c2ccccc21` the figure was 72.7%; with `C=C1C(=O)O[C@H]2[C@H]1CC/C(COC(=O)NCc1ccc(Cn3c(=O)sn(CCCCC)c3=O)cc1)=C\CC[C@@]1(C)O[C@@H]21`, 95.9%.

As for `COc1cc(OCc2cccc(Br)c2C)cc(OC)c1C=O`, the growth was 94.5%. For `CC1(C)CC(=O)C2=C(C1)N(c1ccc(OC(F)(F)F)cc1)C(N)=C(C#N)C2c1ccc(Br)cc1F` (stereo not given), the growth is 89.5%. The value for `O=C(Nc1cccc(-c2ccc(Cl)c(C(F)(F)F)c2)c1)C1CCN(Cc2cccc3cccnc23)CC1` was -27.4% (active); that for `Nc1n[nH]c2cccc(C#Cc3cccc(C(=O)Nc4cc(C(F)(F)F)cc(C(F)(F)F)c4)c3)c12` was 43.9%. The value for `COc1cc2nc3cc([N+](=O)[O-])ccc3c(NCCNCC(C)O)c2cc1OC` (stereo not given) was -11.9% (active); that for `OCCn1cc(-c2nc(-c3c[nH]c4ncccc34)cs2)c2ccccc21` was 48%. The value for `CC(C)C1=NOC(=O)C1=Cc1cn(-c2ccccc2)nc1-c1ccc(F)cc1` was 69.7%; that for `COc1ccc(CN2c3ccccc3Sc3ccccc32)cc1F` was 14%. Consider `O=C(/C=C/c1cn(-c2ccccc2)nc1-c1ccc(Cl)cc1)c1ccc(F)cc1`, for which the growth was 63.8%.

`CC(C)=CCCC(C)c1ccc(C)c2c1OCN(CCCCCO)C2` (stereo not given): the growth was 104%. With `Nc1ncnc2c1c(-c1cccc(Cl)c1)nn2CC(=O)N1CCOCC1` the figure was 102%.

`Cc1cc(N2CCCCC2)cc(C)c1-c1csc(NC(=O)c2ccncc2)n1`: the growth was 64.5%. With `CC(C)c1ccc(C(=O)Nc2sc3c(c2C(N)=O)CCC(=O)C3)cc1` the figure was 1.39% (active); with `O=C(Nc1nc2ccc(C(=O)N3CCN(/C=C/c4ccccc4)CC3)cc2s1)c1ccc(NCCc2ccccc2)c([N+](=O)[O-])c1`, 53.5%.

As for `O=c1c2ccccc2n2cnc3ccc(Cl)c1c32`, the growth is 84.3%. The value for `COc1ccc(Nc2nnc(-c3ccc(OC)c(OC)c3)o2)cc1` was 85.1%; that for `CCOC(=O)C1=C(c2ccccc2)N=C2SC=C(c3ccc(Cl)cc3)N2C1c1ccc(Br)cc1` (stereo not given) was 78.1%; that for `O=C(c1ccccc1)c1ccc(C2CCCCC2)cc1` was 103%. With `CN1C(=O)/C(=C\c2c(Cl)cccc2Cl)c2ccccc21` the figure was 62.3%; with `Cc1cn(-c2cc(NC(=O)c3cncc(C#Cc4cnc(N)c5ncccc45)c3)cc(C(F)(F)F)c2)cn1`, 25%. As to `CNc1nnc2n(-c3ccccc3)c(=O)c3cnn(-c4ccccc4)c3n12`, the growth was 87.4%. With `CC(C)c1ccc(-n2c(=S)[nH]c3sc4cc(O)ccc4c3c2=O)cc1` the figure was 105%; with `O=C1NC(=O)C(Cc2ccc(OCc3ccc(-c4ccc(Cl)cc4Cl)cc3)cc2)S1` (stereo not given), 47.7%. The value for `Oc1c(Br)cc(Br)c2ccc(Cn3cc(-c4ccccc4C(F)(F)F)nn3)nc12` was 100%; that for `COc1ccc(/C=N\Nc2nc(SCCC(C)C)nc(-c3ccc(OC)cc3)c2C#N)cc1` was 83%.
